Measured values: PubChem BioAssay AID1259412 (Laboratorio de Genomica e Expressao (LGE), UNICAMP, 2018)
Active and inactive are the calls of the source. The rule behind the calls is not given here.

What was measured:
[1] = alternative oxidase inhibition and growth effect – profiling panel (AID 1259412); conditions: AOX-dependent respiration, at 500 µM; for growth (% of control): O2 uptake, measured here: growth; for O2 uptake (% of control): measured here: O2 uptake, control condition (no AOX);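 for growth (% of control): growth monitored over 72 h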
[2] = test system: alternative oxidase (AOX); assay: as above; conditions: AOX-dependent respiration, at 500 µM, stronger effect = lower value
[3] = AOX-dependent treatment condition, stronger effect = lower value

Row | Compound | growth (% of control) [1, 3] [%] | growth (% of control) ([1]; control condition) [%] | O2 uptake (% of control) ([1]; stronger effect = lower value) [%] | O2 uptake (% of control) [2]
1 | O=C(Nc1cccc(OCc2ccccc2)c1)c1cccc(Cl)c1 | 95.6 | 92.6 | 110 | 76.1% (active)
2 | O=C(Nc1cccc(OCc2ccccc2)c1)c1ccccc1 | 99.7 | 117 | 90.5 | 38.2% (active)
3 | O=C(NCc1ccc2c(c1)OCO2)c1cccc(I)c1 | 99.2 | 97.5 | 99.1 | 26.3% (active)
4 | O=C(Nc1cccc(NC(=O)c2cccc(I)c2)c1)c1cccc(I)c1 | 107 | 116 | 106 | 89% (active)
5 | O=C(Nc1cccc([N+](=O)[O-])c1)c1ccccc1 | 61.1 | 103 | 95.6 | 36% (active)
6 | O=C(Nc1cccc(NC(=O)c2cccc(Cl)c2)c1)c1cccc(Cl)c1 | 90.7 | 114 | 97.7 | 49.2% (active)
7 | O=C(Nc1ccc(N2CCOCC2)cc1)c1cccc(I)c1 | 95.3 | 99.3 | 94.4 | 74.5% (inactive)
8 | COc1cccc(C(=O)NCc2ccc3c(c2)OCO3)c1 | 46.4 | 57 | 95.8 | 36.4% (active)
9 | Nc1cccc(S(=O)(=O)c2cccc(NC(=O)c3ccccc3)c2)c1 | 93.3 | 84.2 | 112 | 98.2% (inactive)
10 | O=C(Nc1ccccc1)c1cccc(I)c1 | 67.8 | 86.4 | 87.7 | 21.9% (active)
11 | O=C(Nc1cccc(I)c1)c1cccc(Cl)c1 | 63.1 | 82.8 | 88.3 | 13.2% (active)
12 | Cc1cccc(C(=O)Nc2cccc(NC(=O)c3cccc(C)c3)c2)c1 | 70.5 | 118 | 102 | 51.6% (active)
13 | N#Cc1cccc(C(=O)NCc2ccc3c(c2)OCO3)c1 | 79.6 | 79.7 | 103 | 66.1% (active)
14 | Cc1cccc(C(=O)Nc2cccc(Br)c2)c1 | 26.6 | 101 | 90.2 | 18.6% (active)
15 | O=C(Nc1cccc(Br)c1)c1cccc(F)c1 | 22.3 | 90.4 | 77.9 | 35.1% (active)
16 | O=C(Nc1cccc(I)c1)c1cccc(F)c1 | 67.2 | 97.5 | 77.3 | 21.9% (active)
17 | Cc1cccc(C(=O)Nc2ccc(N3CCOCC3)cc2)c1 | 91 | 96 | 96.2 | 84.8% (inactive)
18 | Cc1cccc(C(=O)Nc2cccc([N+](=O)[O-])c2)c1 | 36.7 | 80.2 | 98.8 | 34.3% (active)
19 | O=C(Nc1cccc(OCc2ccccc2)c1)c1cccc(Br)c1 | 90.8 | 93.9 | 107 | 88.7% (active)
20 | O=C(Nc1cccc(Cl)c1)c1ccccc1 | 46.9 | 118 | 88 | 21.5% (active)
21 | O=C(Nc1ccc(-n2ccnc2)cc1)c1cccc(Br)c1 | 44.9 | 75.3 | 84.4 | 72.6% (active)
22 | O=C(Nc1cccc([N+](=O)[O-])c1)c1cccc(I)c1 | 68.4 | 95.6 | 93.5 | 21% (active)
23 | O=C(Nc1cccc(NC(=O)c2cccc(Br)c2)c1)c1cccc(Br)c1 | 77.6 | 95.3 | 105 | 66.5% (active)
24 | O=C(Nc1cccc(F)c1)c1cccc(F)c1 | 23 | 78.7 | 103 | 52.3% (active)
25 | O=C(Nc1cccc(C(F)(F)F)c1)c1cccc(I)c1 | 49.4 | 83.8 | 82.2 | 17.5% (active)
26 | COc1cc(NC(=O)c2cccc(F)c2)cc(OC)c1OC | 92.8 | 80.8 | 93.1 | 98.7% (inactive)

Row | Compound | growth (% of control) [1, 3] [%] | growth (% of control) ([1]; control condition) [%] | O2 uptake (% of control) ([1]; stronger effect = lower value) [%] | O2 uptake (% of control) [2]
27 | COc1cc(NC(=O)c2cccc(Cl)c2)cc(OC)c1OC | 82.2 | 78 | 97.8 | 81.5% (active)
28 | NC(=O)c1ccccc1NC(=O)c1ccccc1I | 93.3 | 82.7 | 112 | 84.5% (inactive)
29 | Cc1cccc(C(=O)Nc2cccc(F)c2)c1 | 0.51 | 43.4 | 87.8 | 30.7% (active)
30 | O=C(Nc1cccc(Cl)c1)c1cccc(I)c1 | 73 | 88.6 | 80.5 | 15.4% (active)
31 | O=C(Nc1ccccc1)c1cccc(Cl)c1 | 92.3 | 91.8 | 94.9 | 22% (active)
32 | O=C(Nc1cccc([N+](=O)[O-])c1)c1cccc(F)c1 | 91.1 | 120 | 92.7 | 44.8% (active)
33 | COc1cc(NC(=O)c2ccccc2)cc(OC)c1OC | 84.6 | 76 | 95.8 | 61.1% (active)
34 | O=C(Nc1cccc(F)c1)c1cccc(Br)c1 | 23.1 | 88 | 73.7 | 28.7% (active)
35 | COc1cccc(C(=O)Nc2ccccc2C(N)=O)c1 | 80.1 | 82.1 | 93.7 | 76.2% (inactive)
36 | O=C(Nc1ccc(N2CCOCC2)cc1)c1ccccc1I | 86.7 | 96.2 | 86.1 | 59.6% (active)
37 | O=C(Nc1cccc(Br)c1)c1cccc(Br)c1 | 82.5 | 91.3 | 81 | 16.5% (active)
38 | Nc1cccc(S(=O)(=O)c2cccc(NC(=O)c3cccc(Br)c3)c2)c1 | 86.5 | 64 | 105 | 110%
39 | N#Cc1cccc(C(=O)Nc2cccc(C(F)(F)F)c2)c1 | 49.7 | 90.1 | 89.3 | 28.9% (active)
40 | O=C(Nc1cccc(NC(=O)c2ccccc2)c1)c1ccccc1 | 106 | 103 | 92.6 | 44% (active)
41 | Cc1cccc(C(=O)Nc2cccc(OCc3ccccc3)c2)c1 | 93.7 | 109 | 108 | 67.8% (active)
42 | O=C(Nc1cccc(I)c1)c1cccc(Br)c1 | 88.2 | 103 | 92 | 14.3% (active)
43 | O=C(Nc1ccccc1)c1ccccc1 | 69.8 | 94.3 | 99.9 | 67.2% (active)
44 | O=C(Nc1cccc(I)c1)c1ccccc1 | 95 | 91 | 78.6 | 17.3% (active)
45 | Cc1cccc(C(=O)Nc2cccc(C(F)(F)F)c2)c1 | 54.5 | 88.4 | 101 | 15.2% (active)
46 | COc1cc(NC(=O)c2cccc(C)c2)cc(OC)c1OC | 85.5 | 96.2 | 83.6 | 66.4% (active)
47 | NC(=O)c1ccccc1NC(=O)c1ccccc1 | 84.2 | 88.6 | 93.9 | 91.2%
48 | O=C(Nc1cccc(Br)c1)c1ccccc1 | 51.9 | 71.6 | 88.5 | 15.7% (active)
49 | O=C(NCc1ccc2c(c1)OCO2)c1cccc(Br)c1 | 88 | 82.8 | 94.7 | 24.4% (active)
50 | O=C(Nc1cccc(I)c1)c1ccccc1I | 112 | 94.8 | 84 | 13.1% (active)
51 | N#Cc1cccc(C(=O)Nc2cccc(Br)c2)c1 | 62.4 | 89.7 | 82.6 | 21.3% (active)
52 | O=C(Nc1cccc(I)c1)c1cccc(I)c1 | 87.3 | 90.6 | 96.7 | 25.1% (active)

Row | Compound | growth (% of control) [1, 3] [%] | growth (% of control) ([1]; control condition) [%] | O2 uptake (% of control) ([1]; stronger effect = lower value) [%] | O2 uptake (% of control) [2]
53 | NC(=O)c1ccccc1NC(=O)c1cccc(F)c1 | 88.1 | 94.5 | 85.1 | 81% (inactive)
54 | COc1cccc(C(=O)Nc2ccc(N3CCOCC3)cc2)c1 | 86.1 | 86.6 | 102 | 92.3%
55 | COc1cc(NC(=O)c2ccccc2I)cc(OC)c1OC | 91.6 | 90.9 | 92.4 | 80% (active)
56 | N#Cc1cccc(C(=O)Nc2cccc(F)c2)c1 | 55.1 | 107 | 103 | 53.5% (active)
57 | N#Cc1cccc(C(=O)Nc2cccc([N+](=O)[O-])c2)c1 | 91.7 | 101 | 110 | 98.7%
58 | O=C(NCc1ccc2c(c1)OCO2)c1cccc(F)c1 | 39.8 | 48.8 | 89.6 | 36.9% (active)
59 | O=C(Nc1cccc(C(F)(F)F)c1)c1cccc(F)c1 | 7.63 | 35.2 | 83 | 13.8% (active)
60 | NC(=O)c1ccccc1NC(=O)c1cccc(Br)c1 | 97.2 | 80.6 | 80.8 | 36.9% (active)
61 | COc1cc(NC(=O)c2cccc(Br)c2)cc(OC)c1OC | 90.6 | 84.3 | 90 | 63.6% (active)
62 | COc1cccc(C(=O)Nc2cccc(I)c2)c1 | 78.2 | 80 | 92.5 | 23% (active)
63 | N#Cc1cccc(C(=O)Nc2cccc(OCc3ccccc3)c2)c1 | 108 | 90.3 | 90.1 | 39.1% (active)
64 | O=C(Nc1cccc(C(F)(F)F)c1)c1ccccc1 | 38.9 | 71.4 | 84 | 16.8% (active)
65 | N#Cc1cccc(C(=O)Nc2ccccc2C(N)=O)c1 | 99.3 | 85.5 | 107 | 95.7% (inactive)
66 | O=C(Nc1ccccc1)c1cccc(F)c1 | 73.9 | 101 | 103 | 61.8% (active)
67 | O=C(Nc1cccc(Br)c1)c1cccc(Cl)c1 | 65.4 | 91.3 | 95.9 | 12% (active)
68 | COc1cccc(C(=O)Nc2cccc(NC(=O)c3cccc(OC)c3)c2)c1 | 95.4 | 96.8 | 102 | 79.2% (inactive)
69 | Cc1cccc(C(=O)NCc2ccc3c(c2)OCO3)c1 | 41.6 | 48.8 | 99 | 25.8% (active)
70 | Cc1cccc(C(=O)Nc2cccc(I)c2)c1 | 61.9 | 110 | 93.2 | 13.3% (active)
71 | N#Cc1cccc(C(=O)Nc2ccc(N3CCOCC3)cc2)c1 | 96.5 | 92.2 | 105 | 90.5% (inactive)
72 | O=C(NCc1ccc2c(c1)OCO2)c1ccccc1 | 56.1 | 65.8 | 99.1 | 38.6% (active)
73 | O=C(Nc1cccc(Br)c1)c1ccccc1I | 57.8 | 98.8 | 81 | 10.4% (active)
74 | COc1cccc(C(=O)Nc2cccc([N+](=O)[O-])c2)c1 | 63.7 | 109 | 91.5 | 31.9% (active)
75 | N#Cc1cccc(C(=O)Nc2cccc(NC(=O)c3cccc(C#N)c3)c2)c1 | 91.4 | 132 | 107 | 95.1%
76 | O=C(Nc1cccc([N+](=O)[O-])c1)c1cccc(Cl)c1 | 84.5 | 90.6 | 93 | 22.3% (active)
77 | COc1cc(NC(=O)c2cccc(C#N)c2)cc(OC)c1OC | 89.6 | 90.9 | 104 | 91.5% (inactive)
